Reference: PubChem BioAssay AID1159580 (chemical genetic matrix, 2015)
Values joined by “and” are separate entries in the source; they are usually repeats but may differ in a detail not shown here. Equal values may be shown once. In all, about 5,500 compounds went through this assay and about 2,000 (36%) were called active. Not shown: some 18% with an inconclusive outcome. No stated cut-off is given here; in the data, active means normalized growth mostly below about 0.91 (no sharp cut-off); inconclusive means no clear call, values can overlap the other calls; inactive means mostly above about 0.92. Some of the results follow.

Assay: chemical genetic growth profiling, strain panel (AID 1159580);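 further: tested at 20 µM; growth read once vehicle control cultures reached saturation at 30 °C; 1 = growth at the plate median or of vehicle wells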
Conditions: S. cerevisiae deletion strains, growth OD

Measured: normalized growth

CCCCCCCCCCCCCCCCCCOCC(O)CO (configuration not stated)
inactive: locus YAL013W, strain DEP1, stronger effect = lower value 1.01 | locus YAL021C, strain ccr4, stronger effect = lower value 1.01 | locus YAL026C, strain drs2, stronger effect = lower value 1 | locus YAL030W, strain snc1, stronger effect = lower value 0.991 | locus YBL061C, strain skt5, stronger effect = lower value 0.987 | locus YBR009C, strain hhf1, stronger effect = lower value 0.959 | locus YBR021W, strain FUR4, stronger effect = lower value 1.03 | locus YBR023C, strain chs3, stronger effect = lower value 0.99 | locus YBR171W, strain sec66, stronger effect = lower value 0.999 | locus YBR229C, strain ROT2, stronger effect = lower value 1.01 | locus YBR231C, strain swc5, stronger effect = lower value 0.981 | locus YBR279W, strain paf1, stronger effect = lower value 0.992 | locus YCL011C, strain gbp2, stronger effect = lower value 0.988 | locus YCL016C, strain dcc1, stronger effect = lower value 0.994 | locus YCL029C, strain bik1, stronger effect = lower value 1.01 | locus YCL061C, strain MRC1, stronger effect = lower value 0.996 | locus YCL069W, strain vba3, stronger effect = lower value 0.998 | locus YCR088W, strain abp1, stronger effect = lower value 0.997 | locus YDL005C, strain med2, stronger effect = lower value 0.989 | locus YDL035C, strain GPR1, stronger effect = lower value 1.02 | locus YDL040C, strain nat1, stronger effect = lower value 0.973 | locus YDL074C, strain BRE1, stronger effect = lower value 1.06 | locus YDL101C, strain DUN1, stronger effect = lower value 1.01 | locus YDL185W, strain tfp1, stronger effect = lower value 1.02 | locus YDL192W, strain arf1, stronger effect = lower value 1.01 | locus YDR001C, strain nth1, stronger effect = lower value 0.995 | locus YDR069C, strain doa4, stronger effect = lower value 0.973 | locus YDR101C, strain arx1, stronger effect = lower value 1.04 | locus YDR137W, strain rgp1, stronger effect = lower value 0.987 | locus YDR150W, strain NUM1, stronger effect = lower value 0.998 | locus YDR159W, strain sac3, stronger effect = lower value 0.952 | locus YDR162C, strain NBP2, stronger effect = lower value 0.991 | locus YDR195W, strain ref2 0.951 | locus YDR297W, strain sur2, stronger effect = lower value 0.995 | locus YDR318W, strain mcm21, stronger effect = lower value 0.986 | locus YDR334W, strain swr1, stronger effect = lower value 0.994 | locus YDR335W, strain msn5, stronger effect = lower value 1 | locus YDR388W, stronger effect = lower value 1.01 | locus YDR392W, strain spt3, stronger effect = lower value 0.858 | locus YDR502C, strain sam2, stronger effect = lower value 1.02 | locus YEL003W, strain gim4, stronger effect = lower value 0.998 | locus YEL037C, strain rad23, stronger effect = lower value 1 | locus YEL061C, strain CIN8 (second series), stronger effect = lower value 0.992 | locus YEL061C, strain CIN8, stronger effect = lower value 1.01 | locus YER015W, strain faa2, stronger effect = lower value 0.989 | locus YER016W, strain bim1, stronger effect = lower value 0.994 | locus YER110C, stronger effect = lower value 1.01 | locus YER111C, strain swi4, stronger effect = lower value 0.979 | locus YER155C, strain BEM2 (second series), stronger effect = lower value 0.948 | locus YER155C, strain BEM2, stronger effect = lower value 1.01 | locus YER167W, strain BCK2, stronger effect = lower value 1 | locus YFR010W, strain ubp6, stronger effect = lower value 1.01 | locus YGL078C, strain dbp3, stronger effect = lower value 1.02 | locus YGL086W, strain mad1, stronger effect = lower value 1.05 | locus YGL167C, strain pmr1, stronger effect = lower value 0.986 | locus YGL173C, strain kem1, stronger effect = lower value 0.984 | locus YGL227W, strain vid30, stronger effect = lower value 0.985 | locus YGL240W, strain doc1, stronger effect = lower value 0.966 | locus YGL248W, strain PDE1, stronger effect = lower value 1 | locus YGL253W, strain hxk2, stronger effect = lower value 1 | locus YGR135W, strain pre9, stronger effect = lower value 0.968 | locus YGR252W, strain gcn5, stronger effect = lower value 0.969 | locus YHR013C, strain ard1, stronger effect = lower value 0.938 | locus YHR027C, strain rpn1, stronger effect = lower value 0.998 | locus YHR030C, strain SLT2, stronger effect = lower value 1.01 and 1.02 | locus YHR079C, strain IRE1 (second series), stronger effect = lower value 1 | locus YHR079C, strain IRE1, stronger effect = lower value 0.993 | locus YHR094C, strain hxt1, stronger effect = lower value 1.01 | locus YHR129C, strain ARP1, stronger effect = lower value 1.01 | locus YHR142W, strain chs7, stronger effect = lower value 1.04 | locus YHR200W, strain rpn10, stronger effect = lower value 1.01 | locus YIL066C, strain RNR3, stronger effect = lower value 1.01 | locus YIL073C, strain SPO22, stronger effect = lower value 1.01 | locus YIL125W, strain kgd1, stronger effect = lower value 1.01 | locus YIR030C, strain dcg1, stronger effect = lower value 1 | locus YJL092W, strain hpr5, stronger effect = lower value 0.999 | locus YJL095W, strain BCK1 (second series), stronger effect = lower value 0.998 | locus YJL095W, strain BCK1, stronger effect = lower value 1.02 and 0.984 | locus YJL115W, strain asf1, stronger effect = lower value 0.987 | locus YJL129C, strain trk1, stronger effect = lower value 0.984 | locus YJL134W, strain LCB3, stronger effect = lower value 0.997 | locus YJL154C, strain vps35, stronger effect = lower value 0.992 | locus YJL164C, strain tpk1, stronger effect = lower value 1 | locus YJL166W, strain qcr8, stronger effect = lower value 0.99 | locus YJL168C, strain set2, stronger effect = lower value 0.999 | locus YJL187C, strain SWE1 (second series), stronger effect = lower value 1.03 | locus YJL187C, strain SWE1, stronger effect = lower value 0.996
